Experimental findings from PubChem BioAssay (NCATS) are described below.

Inconclusive results are not listed. The source made the active and inactive calls. Unless noted, the call rests on the fitted dose curve; in most records, active means well fitted curve in the direction sought with a large enough effect; inconclusive means small, poorly fitted or top-dose-only effect, or another doubt; inactive means no such curve, though single readings can be large; an effect the other way counts as inactive or inconclusive.

A short description of test [1]: qHTS Assay for Lipid Storage Modulators (AID 1519; calls by dose curve; on activity change, negative = inhibition: on the % scale 0 is the no-effect control and ±100 the full control effect). Particulars: Drosophila S3 cells, BODIPY lipid droplet/cell ratio, laser cytometry, cells loaded with oleic acid; for activity change, negative = inhibition: at 57.5 µM (top of the series). Put shortly:
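Cells seeded at 5,000 per well were treated with compounds over a concentration series and loaded with oleic acid (400 uM, as added). Lipid droplet fluorescence (488 nm excitation, 500-530 nm channel) was read by laser-scanning cytometry and normalized to 20 uM Triacsin C.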
In general terms: qHTS replaces the single test concentration by a dilution series.

Test [2] has as its target ATP-dependent 6-phosphofructokinase (Trypanosoma brucei brucei) (UniProt O15648). Kind of test: qHTS Assay to Find Inhibitors of T. brucei phosphofructokinase: hit validation (AID 492961).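 Further: luminescence reports ADP formed as PFK phosphorylates fructose-6-phosphate with ATP; on the % scale 0 is the no-effect control and ±100 the full control effect.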 Particulars: T. brucei PFK, ADP-Glo luminescence; series mostly up to 24.3 µM. The gist of the method:
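ADP-Glo luminescence read-out of ADP formed by 1.25 nM PFK from 0.1 mM ATP and 0.5 mM F6P (TEA pH 8.0, 45 min, RT). Compounds titrated; activity normalized to no-enzyme and full-enzyme controls.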

Test [3] has as its target Luciferin 4-monooxygenase (Photinus pyralis) (UniProt P08659). Put plainly: Biochemical firefly luciferase enzyme assay for NPC (AID 624030). Further: nearly all actives have a fitted effect of over 70% in size. Further: potency means the concentration at half of the fitted maximal effect.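 On activity change, negative = inhibition: purified P. pyralis luciferase at 10 nM with luciferin and ATP substrate; 0% = DMSO and -100% = full luciferase inhibition by PTC124 control.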 Particulars: purified P. pyralis luciferase, luminescence, 5 min; series mostly up to 24.9 µM. Put shortly:
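Direct inhibition of firefly luciferase enzyme (10 nM final, 50 mM Tris Acetate) assessed by luminescence within 5 minutes. Percent activity scaled between DMSO and PTC124 positive control, with concentration-effect curves classified by fit quality and response.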

Test [4] in a line: qHTS profiling for inhibitors of Plasmodium falciparum proliferation (AID 504749). Further: nearly all actives have a fitted effect of over 60% in size. Further: potency means the concentration at half of the fitted maximal effect.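 On activity, negative = inhibition: 0% = DMSO vehicle and full inhibition = artemisinin control.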 Particulars: P. falciparum in erythrocytes, SYBR Green DNA, 72 h, at 28.7 µM (top of the series). Put shortly: (§1)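 Infected RBCs, 0.3% parasitemia/2.5% Hct final; cpd 72 h, 37 C, 5% CO2; lysis buffer with saponin/triton/SYBR Green I, o/n RT dark; FI 485/535; norm. to artemisinin (0.29 uM) and DMSO.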

For a further test, the system named is C2A. Described as above. Particulars: P. falciparum in erythrocytes, SYBR Green DNA, 72 h; series mostly up to 12.8 µM. The gist of the method:
as §1

The test system of another test is CP305. The description is as above. Particulars: P. falciparum in erythrocytes, SYBR Green DNA, 72 h; series mostly up to 12.8 µM. Put shortly: as §1
A further test concerns CP329. The test is described as above. Particulars: P. falciparum in erythrocytes, SYBR Green DNA, 72 h; series mostly up to 12.8 µM. Put shortly: as §1
Another test deals with FAB9. The test is described as above. Particulars: P. falciparum in erythrocytes, SYBR Green DNA, 72 h; series mostly up to 12.8 µM. Put shortly:
as §1

The next test deals with PC15. The test is described as above. Particulars: P. falciparum in erythrocytes, SYBR Green DNA, 72 h; series mostly up to 12.8 µM. Put shortly: as §1
In another test the test system is PC49. The description is as above. Particulars: P. falciparum in erythrocytes, SYBR Green DNA, 72 h; series mostly up to 12.8 µM. The gist of the method:
as §1

For the next test, the system named is TAB165. Described as above. Particulars: P. falciparum in erythrocytes, SYBR Green DNA, 72 h; series mostly up to 12.8 µM. The gist of the method: as §1
The target of test [5] is Ubiquitin carboxyl-terminal hydrolase 1 (Homo sapiens) (UniProt O94782). Put plainly: Inhibitors of USP1/UAF1: Pilot qHTS (AID 504865).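 Further: rhodamine fluorescence freed from ubiquitin-rhodamine substrate followed over time; top concentration of the series differs between compounds; on the % scale 0 is the no-effect control and ±100 the full control effect; nearly all actives have a fitted effect of over 35% in size.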 Particulars: purified USP1/UAF1, Ub-rhodamine cleavage fluorescence; series mostly up to 114 µM. The gist of the method: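 Deubiquitinase activity followed as kinetic rhodamine fluorescence release from 150 nM Ub-Rho. 1 nM USP1/UAF1 with compound, after 15 min room-temperature preincubation, in HEPES pH 7.8 buffer containing TCEP, EDTA, BSA and Tween-20.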
Ubiquitin carboxyl-terminal hydrolase 1 (Homo sapiens), sequence (O94782 whole entry, looked up): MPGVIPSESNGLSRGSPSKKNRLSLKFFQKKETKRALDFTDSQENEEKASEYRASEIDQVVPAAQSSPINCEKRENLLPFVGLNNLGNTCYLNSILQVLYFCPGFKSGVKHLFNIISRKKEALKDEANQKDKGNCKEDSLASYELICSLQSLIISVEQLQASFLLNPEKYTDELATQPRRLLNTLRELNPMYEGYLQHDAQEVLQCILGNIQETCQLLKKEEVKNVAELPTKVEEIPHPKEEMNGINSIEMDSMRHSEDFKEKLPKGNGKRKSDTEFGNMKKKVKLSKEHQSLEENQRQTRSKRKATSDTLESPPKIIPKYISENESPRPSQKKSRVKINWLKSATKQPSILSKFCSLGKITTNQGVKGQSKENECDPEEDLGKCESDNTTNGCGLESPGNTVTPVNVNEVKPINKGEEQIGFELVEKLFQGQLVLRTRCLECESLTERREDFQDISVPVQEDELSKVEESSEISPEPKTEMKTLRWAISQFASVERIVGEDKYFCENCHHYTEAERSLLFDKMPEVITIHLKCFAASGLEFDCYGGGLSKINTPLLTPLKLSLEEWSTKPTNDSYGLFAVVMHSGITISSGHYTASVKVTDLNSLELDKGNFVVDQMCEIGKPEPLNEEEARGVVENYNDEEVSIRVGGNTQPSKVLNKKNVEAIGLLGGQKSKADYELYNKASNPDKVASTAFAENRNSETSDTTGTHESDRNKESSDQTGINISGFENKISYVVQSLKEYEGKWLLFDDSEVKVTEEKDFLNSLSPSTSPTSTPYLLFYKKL

A further test deals with CP191. Kind of test: qHTS profiling for inhibitors of Plasmodium falciparum proliferation (AID 504749). Further: nearly all actives have a fitted effect of over 60% in size. Further: potency means the concentration at half of the fitted maximal effect.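 On activity, negative = inhibition: 0% = DMSO vehicle and full inhibition = artemisinin control.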 Particulars: P. falciparum in erythrocytes, SYBR Green DNA, 72 h; series mostly up to 12.8 µM. The gist of the method:
as §1

For a further test, the system named is ECU. The test is described as above. Particulars: P. falciparum in erythrocytes, SYBR Green DNA, 72 h; series mostly up to 12.8 µM. Put shortly: as §1
A further test deals with N140. The test is described as above. Particulars: P. falciparum in erythrocytes, SYBR Green DNA, 72 h; series mostly up to 12.8 µM. The gist of the method:
as §1

Another test relates to AS120. Described as above. Particulars: P. falciparum in erythrocytes, SYBR Green DNA, 72 h; series mostly up to 12.8 µM. Put shortly:
as §1

For a further test, the system named is CP217. The description is as above. Particulars: P. falciparum in erythrocytes, SYBR Green DNA, 72 h; series mostly up to 12.8 µM. Put shortly: as §1
Setting [6] is: measured here: cell count channel max response.
Setting [7] is: measured here: lipid channel max response.

ATP-dependent 6-phosphofructokinase (Trypanosoma brucei brucei), sequence (O15648 whole entry, looked up): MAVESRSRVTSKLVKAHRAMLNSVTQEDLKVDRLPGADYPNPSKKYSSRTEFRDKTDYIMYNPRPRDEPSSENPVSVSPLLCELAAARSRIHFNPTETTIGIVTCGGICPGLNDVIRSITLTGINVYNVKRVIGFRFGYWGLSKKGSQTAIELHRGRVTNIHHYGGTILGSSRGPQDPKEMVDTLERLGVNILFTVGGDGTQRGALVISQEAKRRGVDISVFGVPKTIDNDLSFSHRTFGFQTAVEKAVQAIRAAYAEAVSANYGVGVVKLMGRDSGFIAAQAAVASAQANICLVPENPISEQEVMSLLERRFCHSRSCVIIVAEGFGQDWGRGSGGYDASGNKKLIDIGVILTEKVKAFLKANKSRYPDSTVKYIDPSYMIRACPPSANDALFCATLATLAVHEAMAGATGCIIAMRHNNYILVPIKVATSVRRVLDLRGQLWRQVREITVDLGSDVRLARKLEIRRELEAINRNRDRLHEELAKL
Luciferin 4-monooxygenase (Photinus pyralis), sequence (P08659 whole entry, looked up): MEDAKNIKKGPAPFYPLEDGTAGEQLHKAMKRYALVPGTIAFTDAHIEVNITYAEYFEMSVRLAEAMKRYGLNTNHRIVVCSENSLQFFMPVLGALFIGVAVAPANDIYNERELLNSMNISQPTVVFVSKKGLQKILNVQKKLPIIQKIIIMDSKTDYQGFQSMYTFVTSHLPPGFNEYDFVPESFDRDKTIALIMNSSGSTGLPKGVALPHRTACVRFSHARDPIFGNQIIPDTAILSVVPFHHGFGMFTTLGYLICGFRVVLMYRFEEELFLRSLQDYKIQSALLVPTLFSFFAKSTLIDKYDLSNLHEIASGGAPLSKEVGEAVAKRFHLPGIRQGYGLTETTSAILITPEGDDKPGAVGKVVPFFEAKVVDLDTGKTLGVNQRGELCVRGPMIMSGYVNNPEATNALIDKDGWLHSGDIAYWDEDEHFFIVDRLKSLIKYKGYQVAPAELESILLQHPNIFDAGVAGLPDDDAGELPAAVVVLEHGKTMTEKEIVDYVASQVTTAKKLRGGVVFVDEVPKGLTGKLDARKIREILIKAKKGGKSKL

With `CCCCCCCCCc1ccc(OCCOCCOCCOCCOCCOCCOCCOCCOCCO)cc1`, the activity change, negative = inhibition in test [1] is -9.66% (inactive). In addition, the max response was 4.66% in [1] (setting [6]) and -5.26% in test [1] (setting [7]). The call in test [2] was inactive. Further, the Potency entry (in [3]; in the test with C2A; with CP305; in the test with CP329; in the test with FAB9; in the test on PC15) was “inactive” in each case. The Potency result in the test on PC49 is “inactive”. Besides, the activity, negative = inhibition in test [4] (parasite line B) is -22.2% (inactive). For the same compound, the Potency in the test with TAB165 was 7.08 µM (active).

Take `NC(CCC(=O)N[C@@H](CS)C(=O)NCC(=O)O)C(=O)O` (some centres not stated): the activity change, negative = inhibition in test [1] is 8.76% (inactive). The max response in test [1] (setting [6]) came to 11.9%; in [1] (setting [7]), 24.8%. Further, in [2], the compound was called inactive. In addition, the Potency entry in test [5] and in [3] was “inactive” in each case. In addition, the Potency is 10 µM (active) in the test with C2A; 8.91 µM (active) in the test on CP191; 10 µM (active) with ECU; 4.47 µM (active) in the test on N140; 5.01 µM (active) in the test on PC15; 3.98 µM (active) in the test on TAB165.

Turning to `CCC(C)C(=O)OC1CCC=C2C=CC(C)C(CCC3CC(O)CC(=O)O3)[C@@H]21` (some centres not stated), in [1], the activity change, negative = inhibition was 0.311% (inactive). Also, the max response in test [1] (setting [6]) is 8.24%; in test [1] (setting [7]), 6.43%. For the same compound, in [2], the result was inactive. Moreover, the Potency result (in test [3]; in the test on AS120; with C2A; in the test with CP191; in the test with CP217; in the test on CP305) was “inactive” throughout. The Potency entry in the test on CP329, in the test with ECU, in the test with FAB9, in the test on N140, with PC15 and in the test with PC49 was “inactive” each time. Further, the Potency result in the test on TAB165 was “inactive”. Also, the activity, negative = inhibition in test [4] (parasite line A) was 6.36% (inactive); in [4] (parasite line B), -8.04% (inactive).

On to `COc1ccc2cc(C(C)CO)ccc2c1` (configuration not stated), for which, in test [1], the activity change, negative = inhibition is 8.58% (inactive). The max response was determined as 13.8% in test [1] (setting [6]) and 24.6% in test [1] (setting [7]). The compound was called inactive in test [2]. Further, the Potency entry (in [5]; in test [3]; in the test on AS120; in the test on C2A; with CP191; in the test on CP217) was “inactive” throughout. Besides, the Potency entry with CP305, in the test with CP329, with ECU, in the test on FAB9, with N140 and in the test on PC15 was “inactive” in each case. In addition, the Potency entry with PC49 and in the test with TAB165 was “inactive” in each case. Further, the activity, negative = inhibition in test [4] (parasite line A) is 12.4% (inactive); in [4] (parasite line B), 6.41% (inactive).

Take `CNC1CC(N)[C@H](O)[C@@H](O[C@@H]2OC(CO)C3OC4(OC(C(N)CO)C(O)C(O)C4O)O[C@@H]3[C@H]2O)C1O` (some centres not stated): the activity change, negative = inhibition in [1] was 3.46% (inactive). The max response worked out at 3.52% in test [1] (setting [6]) and 7.53% in [1] (setting [7]). Further, in [2], the outcome was inactive. The Potency result (in test [5]; in test [3]; in the test with AS120; in the test with C2A; with CP191; in the test on CP217) was “inactive” throughout. The Potency entry in the test with CP305, in the test with CP329, in the test with ECU, in the test on FAB9, in the test on N140 and with PC15 was “inactive” each time. Further, the Potency entry in the test on PC49 and with TAB165 was “inactive” each time. Moreover, the activity, negative = inhibition in test [4] (parasite line A) is 1.25% (inactive); in [4] (parasite line B), -26.8% (inactive).

As to `CC(C)Oc1ccc2c(=O)cc(-c3ccccc3)oc2c1`, in test [1], the activity change, negative = inhibition was 14.1% (inactive). Moreover, the max response in test [1] (setting [6]) turned out to be 14.7%; in test [1] (setting [7]), 29.4%. Besides, the outcome in [2] was inactive. The Potency in test [3] was 0.809 µM (active). The activity, negative = inhibition in [4] (parasite line A) is -21.9% (inactive). The Potency entry with AS120, in the test on C2A, in the test with CP191, in the test on CP217, with CP305 and with CP329 was “inactive” in each case. In addition, the Potency entry in the test with ECU, in the test on FAB9, in the test on N140, in the test with PC15, with PC49 and in the test with TAB165 was “inactive” in each case.
